The nature of experiment [1]: qHTS assay to test for compound auto fluorescence at 535 nm (green) in HEK293 cells (AID 720680).
Experiment [2] in a line: qHTS assay to test for compound auto fluorescence at 460 nm (blue) in HEK293 cell free culture (AID 720681). The method in brief:
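Compounds were added to cell-free DMEM with 10% FBS and fluorescence read directly. The blue channel used 405 nm excitation and 460 nm emission, with triamterene as the reference fluorophore.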

Experiment [3] in a line: qHTS assay to test for compound auto fluorescence at 535 nm (green) in HEK293 cell free culture (AID 720682). The method in brief:
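DMEM + 10% FBS, cell-free; cpd or DMSO pinned in; Ex485/Em535 read; output as fluorescein-equivalent signal.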

Experiment [4] in a line: qHTS assay to test for compound auto fluorescence at 590 nm (red) in HEK293 cell free culture (AID 720683). The method in brief:
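Cell-free wells of DMEM with 10% FBS received compound, and intrinsic fluorescence was read at excitation/emission 540/590 nm. Values expressed as equivalence to Rose Bengal sodium.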

Experiment [5] is described as follows: qHTS assay to test for compound auto fluorescence at 460 nm (blue) in HepG2 cell free culture (AID 720685). In outline: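 Compound (23 nL) or DMSO pinned into cell-free MEM with 10% FBS; blue fluorescence read at 405/460 nm excitation/emission, expressed as auto-fluorescence equivalency to triamterene.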
A short description of experiment [6]: qHTS assay to test for compound auto fluorescence at 535 nm (green) in HepG2 cell free culture (AID 720686).
Experiment [7] in a line: qHTS assay to test for compound auto fluorescence at 460 nm (blue) in HepG2 cells (AID 720687). In outline: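 HepG2 cells in MEM with 10% FBS, attached overnight at 37 C, were exposed to compound or DMSO for 1 hr at 37 C, 5% CO2. Blue fluorescence was read at 405/460 nm, with triamterene as reference fluorophore.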
A general note: qHTS replaces the single test concentration by a dilution series.

Experiment [8] has as its target Glucocorticoid receptor (Homo sapiens) (UniProt P04150). Nature of the experiment: qHTS assay to identify small molecule agonists of the glucocorticoid receptor (GR) signaling pathway (AID 720691; active = well fitted activation curve with a large enough effect in the signal ratio in the repeat runs, not every such curve was filed as active; the % refers to the signal ratio). In outline: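 Agonist mode in a HeLa line carrying a GRE-controlled beta-lactamase reporter. Compounds act for 18 h at 37 C before a 2 h room-temperature FRET substrate step and fluorescence reading.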

Experiment [9] shares this target. Nature of the experiment: qHTS assay to identify small molecule antagonists of the glucocorticoid receptor (GR) signaling pathway (AID 720692; active = well fitted inhibition curve with a large enough effect in the signal ratio in the repeat runs, not every such curve was filed as active; the % refers to the signal ratio). The method in brief: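 Cells plated, rested 4 h at 37 C/5% CO2; compounds in DMSO pin-transferred; dexamethasone added to 5 nM final; 18 h at 37 C; B/G FRET substrate added, 2 h room temperature; fluorescence measured.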

A short description of experiment [10]: qHTS assay to identify small molecule antagonists of the glucocorticoid receptor (GR) signaling pathway - cell viability counter screen (AID 720693). Note: nearly all actives have a fitted effect of over 55% in size.
Experiment [11] can be described thus: qHTS assay for identifying genotoxic compounds that show differential cytotoxicity against isogenic chicken DT40 cell lines with known DNA damage response pathways - wild type cell line (AID 743012). Note: nearly all actives have a fitted effect of over 60% in size. The method in brief: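 Cells (DT40 wild type, 300/well) are treated with DMSO-dissolved compounds after a ~0.5 h pre-incubation and kept 40 h at 37 C/5% CO2. Viability is then measured by CellTiter-Glo luminescence following 30 min at room temperature.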

Experiment [12] in a line: qHTS assay for identifying genotoxic compounds that show differential cytotoxicity against isogenic chicken DT40 cell lines with known DNA damage response pathways - Rev3 mutant cell line (AID 743014). Note: nearly all actives have a fitted effect of over 55% in size. Note: potency is the fitted concentration of half-maximal effect.
A short description of experiment [13]: qHTS assay for identifying genotoxic compounds that show differential cytotoxicity against isogenic chicken DT40 cell lines with known DNA damage response pathways - Rad54/Ku70 mutant cell line (AID 743015). Note: nearly all actives have a fitted effect of over 60% in size.
A short description of experiment [14]: qHTS assay to identify small molecule antagonists of the androgen receptor (AR) signaling pathway - cell viability counter screen (AID 743033; note: nearly all actives have a fitted effect of over 45% in size).
The nature of experiment [15]: qHTS assay to identify small molecule antagonists of the androgen receptor (AR) signaling pathway using the MDA cell line - cell viability counter screen (AID 743041; note: nearly all actives have a fitted effect of over 45% in size). In outline:
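MDA-kb2 AR-luc cells (MMTV-luciferase, AR/GR responsive) treated with compounds plus R1881 agonist for 16 h at 37C. CellTiter-Fluor added at 15.5 h; fluorescence read after 30 min in the same wells.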

The nature of experiment [16]: qHTS assay to test for compound auto fluorescence at 590 nm (red) in HepG2 cell free culture (AID 720684). In outline: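 Compound was pinned into wells holding MEM with 10% FBS and no cells, and red fluorescence was read at Ex/Em 540/590 nm. Signal is expressed as auto fluorescence equivalency relative to Rose Bengal sodium.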
Experiment [17] addresses Androgen receptor (Homo sapiens) (UniProt P10275). Nature of the experiment: qHTS assay to identify small molecule antagonists of the androgen receptor (AR) signaling pathway (AID 743035; active = well fitted inhibition curve with a large enough effect in the signal ratio in the repeat runs, not every such curve was filed as active; the % refers to the signal ratio). The method in brief: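 Antagonism is scored as loss of R1881-driven beta-lactamase reporter expression in HEK293 cells carrying the reporter under a UAS element, after 16 h co-treatment at 37C and a 2 h room-temperature FRET substrate read.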

Experiment [18] shares this target. Nature of the experiment: qHTS assay to identify small molecule agonists of the androgen receptor (AR) signaling pathway (AID 743036; active = well fitted activation curve with a large enough effect in the signal ratio in the repeat runs, with a control signal flat, not every such curve was filed as active; the % refers to the signal ratio). The method in brief:
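Screening used 2,000 AR-bla HEK293 cells per well, treated 16 h at 37C with test compounds in DMSO alongside positive and DMSO-only controls; beta-lactamase activity was then read by LiveBLAzer B/G FRET fluorescence after 2 h at room temperature.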

Experiment [19] shares this target. Nature of the experiment: qHTS assay to identify small molecule agonists of the androgen receptor (AR) signaling pathway using the MDA cell line (AID 743040; note: nearly all actives have a fitted effect of over 20% in size). The method in brief: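 MDA-kb2 breast carcinoma cells carrying MMTV-luciferase (responsive to AR and GR), plated 5 h then treated 16 h with compounds at 37C, 0% CO2. Read-out was ONE-Glo luminescence after 30 min at room temperature.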

For experiment [20] the target is unchanged. Nature of the experiment: qHTS assay to identify small molecule antagonists of the androgen receptor (AR) signaling pathway using the MDA cell line (AID 743042; note: nearly all actives have a fitted effect of over 55% in size). The method in brief: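 MDA-kb2 breast carcinoma cells carrying MMTV-luciferase (AR/GR responsive) were co-treated with compounds and the agonist R1881 for 16 h at 37C. Inhibition read as ONE-Glo luminescence; CellTiter-Fluor fluorescence measured in parallel for cytotoxicity.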

Unmarked numbers belong to inactive results. Records with an inconclusive call do not appear. Active and inactive are the calls of the source. Unless noted, calls come from the whole dose curve; as a rule, active = well fitted curve in the direction sought with a large enough effect in the repeat runs; inconclusive = weak or mixed curves; inactive = no such curve, though single readings can be large; an effect the other way counts as inactive or inconclusive.

Sequence of Glucocorticoid receptor (Homo sapiens) (P04150 whole entry, looked up): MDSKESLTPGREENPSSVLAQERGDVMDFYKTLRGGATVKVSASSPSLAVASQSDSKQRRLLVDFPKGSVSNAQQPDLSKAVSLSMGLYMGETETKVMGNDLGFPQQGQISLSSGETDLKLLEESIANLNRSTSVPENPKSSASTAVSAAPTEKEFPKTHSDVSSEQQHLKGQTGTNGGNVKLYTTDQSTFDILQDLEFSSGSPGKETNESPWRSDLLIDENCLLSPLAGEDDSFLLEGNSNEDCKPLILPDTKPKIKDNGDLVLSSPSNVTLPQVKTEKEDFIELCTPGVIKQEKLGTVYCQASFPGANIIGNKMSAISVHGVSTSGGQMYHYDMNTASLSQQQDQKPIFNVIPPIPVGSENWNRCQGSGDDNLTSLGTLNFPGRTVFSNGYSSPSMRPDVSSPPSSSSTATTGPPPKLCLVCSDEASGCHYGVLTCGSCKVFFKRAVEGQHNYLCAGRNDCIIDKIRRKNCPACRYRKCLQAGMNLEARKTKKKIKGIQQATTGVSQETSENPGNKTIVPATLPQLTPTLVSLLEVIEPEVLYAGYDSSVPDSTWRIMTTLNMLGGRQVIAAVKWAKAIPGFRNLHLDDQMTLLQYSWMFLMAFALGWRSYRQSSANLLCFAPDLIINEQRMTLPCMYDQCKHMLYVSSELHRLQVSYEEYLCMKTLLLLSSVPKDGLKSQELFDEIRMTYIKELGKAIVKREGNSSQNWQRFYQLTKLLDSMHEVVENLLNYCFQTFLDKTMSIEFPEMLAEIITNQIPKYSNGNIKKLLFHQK
Sequence of Androgen receptor (Homo sapiens) (P10275 whole entry, looked up): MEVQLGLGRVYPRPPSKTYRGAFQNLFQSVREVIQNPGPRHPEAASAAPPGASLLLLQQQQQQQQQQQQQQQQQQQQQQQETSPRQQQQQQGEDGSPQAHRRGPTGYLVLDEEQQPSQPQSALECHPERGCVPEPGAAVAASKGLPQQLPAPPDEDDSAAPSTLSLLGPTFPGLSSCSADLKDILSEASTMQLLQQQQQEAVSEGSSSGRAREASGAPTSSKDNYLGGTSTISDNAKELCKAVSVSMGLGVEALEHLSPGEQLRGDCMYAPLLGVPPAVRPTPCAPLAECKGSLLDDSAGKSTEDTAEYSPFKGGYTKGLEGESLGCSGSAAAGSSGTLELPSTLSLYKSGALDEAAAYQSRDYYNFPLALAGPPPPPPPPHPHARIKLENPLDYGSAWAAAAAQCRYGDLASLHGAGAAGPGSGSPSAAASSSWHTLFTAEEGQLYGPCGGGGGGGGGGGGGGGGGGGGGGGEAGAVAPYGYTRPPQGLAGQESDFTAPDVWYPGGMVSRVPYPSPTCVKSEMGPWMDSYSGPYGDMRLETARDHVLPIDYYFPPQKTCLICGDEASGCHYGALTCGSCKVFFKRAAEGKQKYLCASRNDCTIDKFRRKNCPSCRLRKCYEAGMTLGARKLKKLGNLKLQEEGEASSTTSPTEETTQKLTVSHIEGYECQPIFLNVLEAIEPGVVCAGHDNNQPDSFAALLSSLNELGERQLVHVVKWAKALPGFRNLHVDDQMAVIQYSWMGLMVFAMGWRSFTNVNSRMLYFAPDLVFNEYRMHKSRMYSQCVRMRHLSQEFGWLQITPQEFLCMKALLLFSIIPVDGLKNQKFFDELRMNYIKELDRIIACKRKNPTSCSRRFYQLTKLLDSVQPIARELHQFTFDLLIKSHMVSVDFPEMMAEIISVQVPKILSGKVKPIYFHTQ

Consider `CO/N=C(\C(=O)N[C@@H]1C(=O)N2C(C(=O)O)=C(CSc3nc(=O)c(O)nn3C)CS[C@H]12)c1csc(N)n1`, for which the compound was called inactive in experiment [1], in experiment [2], in [3], in experiment [4], in experiment [5] and in experiment [6]. For the same compound, the compound was classed as inactive in experiment [7], in experiment [10] and in experiment [14]. The Potency entry in experiment [8], in experiment [9], in experiment [11], in [12], in experiment [13] and in experiment [15] was “inactive” in each case.

With `FB(F)F`, the compound was called inactive in experiment [1], in [2], in experiment [4], in experiment [16], in experiment [5] and in experiment [6]. In addition, the call in experiment [7], in experiment [10] and in [14] was inactive. Also, the Potency result in experiment [8], in [9], in experiment [11], in [12], in [13] and in experiment [15] was “inactive” each time.

As to `CC(C)(N)C#N`, the compound was classed as inactive in [1], in experiment [2], in experiment [3], in experiment [4], in experiment [5] and in [6]. Also, the call in [7], in [10] and in [14] was inactive. Further, the Potency result in experiment [8], in experiment [12], in [13] and in experiment [15] was “inactive” in each case.

`CCN(Cc1ccccc1)c1ccccc1`: the compound was called inactive in [1], in [2], in experiment [3], in [4], in [5] and in experiment [6]. Besides, the call in experiment [10], in [14], in experiment [18] and in [20] was inactive. Besides, the Potency result in [12], in [13], in [17], in experiment [19] and in experiment [15] was “inactive” each time.

As for `Cc1ccc(C(=O)Nc2ccc(S(=O)(=O)O)c3cc(S(=O)(=O)O)cc(S(=O)(=O)O)c23)cc1NC(=O)c1cccc(NC(=O)Nc2cccc(C(=O)Nc3cc(C(=O)Nc4ccc(S(=O)(=O)O)c5cc(S(=O)(=O)O)cc(S(=O)(=O)O)c45)ccc3C)c2)c1`, the result in experiment [1], in experiment [2], in experiment [3], in [4], in experiment [5] and in experiment [6] was inactive. The compound was classed as inactive in experiment [10] and in [14]. For the same compound, the Potency result in experiment [8], in experiment [9], in [11], in experiment [12] and in [15] was “inactive” each time.

In the case of `CCN(CC#N)c1cccc(C)c1`, the compound was called inactive in experiment [1], in experiment [2], in experiment [3], in experiment [4], in experiment [5] and in experiment [6]. The compound was classed as inactive in experiment [7] and in experiment [10]. In addition, the Potency result in [11], in experiment [12], in experiment [13] and in [15] was “inactive” throughout.

Turning to `CC(=O)C1CCCCC1=O` (stereo not given), the compound was called inactive in experiment [1], in [2], in [3], in [4], in experiment [5] and in [6]. The result in experiment [10] and in experiment [14] was inactive. Further, the Potency result in [8], in [9], in experiment [12], in [13] and in experiment [15] was “inactive” in each case.

In the case of `CCOC(=O)C1=NOC(c2ccccc2)(c2ccccc2)C1`, the outcome in experiment [1], in [2], in [3], in [4], in experiment [5] and in experiment [6] was inactive. Also, the result in experiment [7] and in experiment [14] was inactive. The Potency result in [8], in experiment [9] and in [15] was “inactive” throughout. In addition, the Potency in [12] is 68.6 µM (active).

As for `CNCCO`, the compound was classed as inactive in experiment [1], in experiment [2], in experiment [3], in experiment [4], in experiment [16] and in experiment [5]. Also, the outcome in [6] and in [14] was inactive. The Potency entry in [11], in experiment [12], in experiment [13] and in experiment [15] was “inactive” each time.

For the origin of these results see PubChem BioAssay (Tox21).
